Assay outcomes deposited in PubChem BioAssay by several laboratories.
Gli-Sufu block – Gli-Sufu pathway antagonism; Sufu-KO-LIGHT fibroblasts, Gli luciferase reporter luminescence; inhibition, % at 5 µM; hit rate 0.74% among 340,000; AID 588413;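 active = inhibition above about 55%, limit read from the data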;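 also: 0% = DMSO-treated cells and 100% = wells with medium but no cells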
NCOA2 inhibitor – human SRC2 (NCOA2) inhibition | inhibition, % at 9 µM | HEK293 GAL4-SRC2 luciferase reporter, luminescence | Q15596 | hit rate 0.17% among 370,000;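 active = inhibition above the mean inhibition of all tested compounds plus 3 SD, set per campaign, cut at about 52% in these data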;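 also: 0% = DMSO treated cells and 100% = cells given Gossypol at 36 µM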
COUP-TFII inh – inhibitors of human COUP-TFII (NR2F2); P24468; HEK293T NGFI-A luciferase reporter, luminescence; inhibition, % at 8.6 µM; hit rate 0.7% among 370,000; AID 686940;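 active = inhibition above a per-plate cutoff, mean inhibition of test wells between control levels plus 3 SD, cut at about 38% in these data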;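 also: cells cotransfected with COUP-TFII expression vector driving the NGFI-A reporter; 0% = median of COUP-TF2 test wells and 100% = reporter-only cells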
NCOA1 inh – inhibitors of human steroid receptor coactivator 1 (SRC1). Q15788. HEK293 GAL4-SRC1 luciferase reporter, luminescence. inhibition, % at 3.6 µM. hit rate 0.12% among 360,000;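 active = inhibition above the campaign mean plus 3 SD, with each screening campaign given its own cutoff, cut at about 60% in these data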;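 also: 0% = DMSO treated cells and 100% = gossypol at 36 µM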
SRC3 inh – inhibits human SRC3 coactivator; Q9Y6Q9; HEK293 GAL4-SRC3 luciferase reporter, luminescence; inhibition, % at 3.6 µM; hit rate 0.17% among 360,000;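 active = inhibition above a per-campaign cutoff, the mean of all compounds plus 3 SD, cut at about 60% in these data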;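 also: 0% = DMSO-treated cells and 100% = gossypol-treated cells at 36 µM; higher means less SRC3-driven luciferase light from the GAL4 reporter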
Target sequence (Q9Y6Q9 whole entry, looked up, the tested form may be a part): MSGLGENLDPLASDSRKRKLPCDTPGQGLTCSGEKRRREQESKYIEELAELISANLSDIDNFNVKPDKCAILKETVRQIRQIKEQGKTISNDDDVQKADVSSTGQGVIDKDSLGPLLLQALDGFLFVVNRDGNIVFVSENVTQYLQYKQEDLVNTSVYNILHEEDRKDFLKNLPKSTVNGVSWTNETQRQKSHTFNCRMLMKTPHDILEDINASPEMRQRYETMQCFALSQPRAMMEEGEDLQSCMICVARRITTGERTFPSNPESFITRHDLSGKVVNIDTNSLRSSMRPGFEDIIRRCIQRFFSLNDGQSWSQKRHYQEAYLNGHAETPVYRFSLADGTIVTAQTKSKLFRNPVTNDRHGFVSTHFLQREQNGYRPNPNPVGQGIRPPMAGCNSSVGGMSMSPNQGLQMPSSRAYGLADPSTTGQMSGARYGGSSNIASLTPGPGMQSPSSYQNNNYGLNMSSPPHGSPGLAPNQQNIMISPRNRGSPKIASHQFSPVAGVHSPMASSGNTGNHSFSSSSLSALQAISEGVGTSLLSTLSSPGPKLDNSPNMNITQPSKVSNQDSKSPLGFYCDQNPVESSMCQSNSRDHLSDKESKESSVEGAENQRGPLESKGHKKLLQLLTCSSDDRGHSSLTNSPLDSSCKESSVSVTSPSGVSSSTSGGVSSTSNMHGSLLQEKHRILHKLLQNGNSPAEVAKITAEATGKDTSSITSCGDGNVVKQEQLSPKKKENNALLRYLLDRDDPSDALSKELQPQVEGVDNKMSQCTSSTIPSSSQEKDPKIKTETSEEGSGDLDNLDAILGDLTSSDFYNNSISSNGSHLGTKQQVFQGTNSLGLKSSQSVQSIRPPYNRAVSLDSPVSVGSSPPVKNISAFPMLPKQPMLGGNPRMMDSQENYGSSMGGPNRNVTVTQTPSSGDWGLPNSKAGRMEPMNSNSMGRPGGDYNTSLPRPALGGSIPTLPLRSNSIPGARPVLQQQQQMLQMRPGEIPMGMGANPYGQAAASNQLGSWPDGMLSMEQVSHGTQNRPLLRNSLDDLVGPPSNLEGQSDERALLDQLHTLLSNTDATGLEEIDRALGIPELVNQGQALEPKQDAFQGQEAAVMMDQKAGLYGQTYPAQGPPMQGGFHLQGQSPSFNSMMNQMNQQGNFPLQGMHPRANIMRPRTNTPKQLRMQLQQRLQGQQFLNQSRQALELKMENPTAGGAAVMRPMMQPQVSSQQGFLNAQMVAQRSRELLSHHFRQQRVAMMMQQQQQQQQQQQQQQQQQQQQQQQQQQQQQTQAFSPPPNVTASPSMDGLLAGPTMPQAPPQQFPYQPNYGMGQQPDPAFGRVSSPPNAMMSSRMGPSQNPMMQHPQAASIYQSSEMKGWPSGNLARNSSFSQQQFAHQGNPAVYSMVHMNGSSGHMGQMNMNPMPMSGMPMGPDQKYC
NR5A2 inv ag – NR5A2 inverse agonism in reporter assay; O00482; HEK293T StAR-luciferase reporter, LRH-1 transfected, 24 h; inhibition, % at 3.6 µM; hit rate 0.13% among 360,000;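 active = inhibition above the mean inhibition of all tested compounds plus 3 SD, cut at about 73% in these data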;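 also: 0% = DMSO wells and 100% = reporter-only cells lacking LRH-1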
Gli antag conf – Gli-SUFU antagonism confirmation, single concentration | Sufu-KO-LIGHT cells, Gli luciferase reporter, luminescence | hit rate 40% among 2,500 | inhibition, % at 5 µM | AID 602428 | shares compounds with Gli-Sufu block;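 active = mean inhibition at 5 µM reaching about 45%, limit read from the data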;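 also: plate controls were DMSO-treated cells for no effect and wells lacking cells for full effect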
SufuKO cytotox – cytotoxic in Gli-SUFU antagonist counter-screen; cytotoxicity, % at 5 µM; Sufu-KO-LIGHT cells cytotoxicity, ATP luminescence; hit rate 32% among 2,500; AID 651994; shares compounds with Gli-Sufu block;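 active = mean cytotoxicity at 5 µM above about 25%, limit read from the data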;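 also: cells exposed to compound overnight for roughly 16 to 18 hours; plate controls were DMSO wells with cells for no effect and medium without cells for full effect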
Wnt3a counter – counter-screen for Gli-SUFU antagonists: Wnt3a reporter inhibition. hit rate 20% among 2,500. Wnt-LIGHT cells, Wnt3a-driven luciferase reporter, luminescence. shares compounds with Gli-Sufu block. inhibition, % at 6.25 µM. AID 651995;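 active = mean inhibition above about 25%, limit read from the data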
An asterisk follows results filed as active; . = no result shown. Sampled rows, rich in hits. Any-hit rate of the full collection: about 1.3%.

SMILES	Gli-Sufu block	NCOA2 inhibitor	COUP-TFII inh	NCOA1 inh	SRC3 inh	NR5A2 inv ag	Gli antag conf	SufuKO cytotox	Wnt3a counter
COC(=O)C1=C(C)N(Cc2cccc(C(F)(F)F)c2)C(=NCc2ccc3c(c2)OCO3)NC1CCc1ccccc1 (stereo not drawn)	.	-12	0	.	.	.	.	.	.
O=C(C[n+]1ccc(C(=O)NCc2ccccc2)cc1)c1ccc2c(c1)OCCO2	-4	11	-12	10	4	22	.	.	.
Cc1ccccc1C1NC(c2ccccc2C)C([N+](=O)[O-])C(C)(C)C1[N+](=O)[O-] (stereo not drawn)	54	17	-5	-4	12	-5	17	11	-16
Cc1csc(NC(=O)CSCC(=O)Nc2ccccc2)n1	99*	-22	13	3	10	7	16	6	0
C=CCNC1=C(Cl)C(=O)c2ccccc2C1=O	56*	-15	-18	-2	-1	2	30	5	79*
CC(=O)c1ccc(NC(=O)CSc2nnc(Cn3cnc4ccccc43)o2)cc1	0	4	2	-10	16	27	.	.	.
CCN(CC(=O)Nc1c(F)cccc1F)C(=O)c1cc(S(=O)(=O)N(C)C)ccc1N1CCCC1	13	17	-9	0	2	5	.	.	.
O=C(NCc1ccccc1)C1CC2CCCC(C1)C2=O (stereo not drawn)	94*	-40	0	8	9	0	14	18	-12
CCCCC(=O)NC(c1ccccc1OC)c1ccc2cccnc2c1O (stereo not drawn)	48	37	-15	18	32	38	.	.	.
Cc1nc2ccccc2c(N)c1C(=O)/C=C/c1ccccc1	61*	25	12	29	30	35	15	-2	-55
Cc1cc(N2CCNC[C@@H]2C)ccc1N1C[C@@H](C)O[C@@H](C)C1	.	13	12	.	.	.	.	.	.
OC(c1ccccc1)(c1ccccc1)C1CCN(CCCOc2cccnc2)CC1	.	-10	-1	.	.	.	.	.	.
Nc1nc2ccccc2n1/N=C/c1ccc([N+](=O)[O-])s1	54	-2	10	-1	12	54	53*	19	-118
CCOC1=C2[C@H](c3ccccc3)N(S(=O)(=O)c3ccc(C)cc3)[C@H](C(C)C)[C@H]2C(C#N)(C#N)C(C#N)(C#N)C1	.	12	4	.	.	.	.	.	.
CCNC(=O)Nc1cc(S(=O)(=O)Nc2ccc(OC)cc2)ccc1N1CCOCC1	61*	.	.	21	22	22	61*	46*	24
Nc1ccc(Oc2c(Cl)cccc2Cl)nc1	-3	1	-5	7	5	-10	.	.	.
Cc1ccc(C(=O)Nc2ccc(S(=O)(=O)NCc3ccco3)cc2)cc1	-9	-24	1	-131	-43	-51	.	.	.
CC[n+]1c(/C=C/N(C)c2ccccc2)oc2ccc(F)cc21	82*	-9	14	17	18	14	84*	26*	70*
O=C(COC(=O)CCCSc1nc2ccccc2[nH]1)NC(=O)NC1CCCC1	55	-8	-7	-13	9	14	8	-3	-11
CC/C=C\[C@H](O)[C@H](O)C1=C(C)C(=O)[C@]2(O1)C(=O)N[C@@](OC)(C(=O)c1ccccc1)[C@@H]2O	.	20	-27	.	.	.	.	.	.
COc1cc(NC(=O)c2cnn3c(C)cc(C)nc23)cc(OC)c1OC	.	.	-11	.	.	.	.	.	.
CCOC(=O)c1oc2ccc(S(=O)(=O)n3nc(-c4ccc(Cl)cc4)cc3N)cc2c1C	54	-9	-9	14	-11	-6	8	18	-11
COc1ccccc1CCNC(=O)c1ccc(C)o1	57*	6	6	-20	0	-30	4	25	-1
CC(C)C[C@H]1COc2cc(Br)ccc2S(=O)(=O)N1Cc1cccc(Cl)c1	.	-27	-17	.	.	.	.	.	.
COc1ccc(-c2c(C#N)c(N)nc3c2CCc2ccccc2-3)cc1OC	54	-33	-43	.	.	.	56*	18	-8
SMILES	Gli-Sufu block	NCOA2 inhibitor	COUP-TFII inh	NCOA1 inh	SRC3 inh	NR5A2 inv ag	Gli antag conf	SufuKO cytotox	Wnt3a counter
CCCCS(=O)(=O)N1CCN(C(=O)C(=O)c2cccc(C(F)(F)F)c2)CC1	.	15	0	.	.	.	.	.	.
CCCC(=O)NC(c1ccc(N(C)C)cc1)c1c(O)ccc2ccccc12 (stereo not drawn)	-3	23	4	2	5	8	.	.	.
O=C(Cn1cnc2ccccc21)Nc1cccc(S(=O)(=O)N2CCCC2)c1	54	.	.	12	30	17	53*	14	17
CSc1ncccc1C(=O)N1CCCC(C(=O)c2ccc3ccccc3c2)C1 (stereo not drawn)	-2	1	-7	-17	-1	-4	.	.	.
O=C(NCc1ccc2c(c1)OCO2)c1nc(Cn2cc([N+](=O)[O-])cn2)no1	54	6	2	-5	-27	6	11	-10	-3
CC(C)OP(=O)(Nc1cccc2ccccc12)OC(C)C	34	-3	8	4	20	-12	.	.	.
Cc1ncc(C[n+]2csc(CCOC(=O)CC34CC5CC(CC(C5)C3)C4)c2C)c(N)n1	21	-4	18	8	23	-6	.	.	.
S=c1[nH]nc(CSCCOc2ccc(Cl)cc2Cl)o1	55	14	1	-7	10	-5	15	7	-28
COc1cc(/C=N/NC(=O)c2ccncc2)ccc1OC(C)=O	58*	11	5	12	5	-2	17	3	7
COC(=O)CNC(=O)C(C)NC(=O)OCc1ccccc1 (stereo not drawn)	99*	-10	-2	5	-18	-6	34	4	-2
COC(=O)[C@]12C[C@H](CC(=O)N3CCCC3)C(=O)N(Cc3ccco3)C1=C[C@H](C(C)(C)C)O[C@@H]2C	.	9	-2	.	.	.	.	.	.
COc1ccccc1N1CCN(CC(O)c2c(C)[nH]c3ccccc23)CC1 (stereo not drawn)	61*	2	-5	2	1	4	20	21	-29
Cc1nc2ccccc2c2oc(C(=O)N3CCN(C(=O)c4ccco4)CC3)cc12	4	-1	7	-5	8	21	.	.	.
CCNC(=O)/C(C#N)=C/c1c(N(Cc2ccccc2)Cc2ccccc2)nc2ccccn2c1=O	88*	-2	10	7	7	13	27	-1	-26
COC(=O)[C@]12CCCCC=C1N(Cc1ccc(OC)cc1)C(=O)[C@@H]2CC(=O)NCCCN1CCCC1=O	.	-13	-5	.	.	.	.	.	.
Nc1nonc1C(=O)NCCNCc1ccccc1OCc1ccccc1F	19	19	-21	-13	-7	11	.	.	.
Cc1ccc(S(=O)(=O)NCCC2=CCCCC2)cc1C(N)=O	58*	20	7	18	14	27	47*	19	19
C[C@H]1NS(=O)(=O)c2cccc(Cl)c2O[C@@H]1c1ccccc1	.	2	-8	.	.	.	.	.	.
